Consider 20 molecules from PubChem BioAssay (Tox21).

For assay [1], the target named is Nuclear receptor subfamily 1 group I member 2 (Homo sapiens) (UniProt O75469). The experiment in a line: Human pregnane X receptor (PXR) small molecule agonists, qHTS assay (AID 1346982). Note: nearly all actives have a fitted effect of over 35% in size. Note: potency is the fitted concentration of half-maximal effect. Summed up: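 Agonist mode qHTS: PXR-Luc HepG2 cells plated 5 hr before DMSO-dissolved compounds were pinned in, cultured 24 hr at 37 C, 5% CO2; ONE-Glo luminescence readout.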
Nuclear receptor subfamily 1 group I member 2 (Homo sapiens), sequence (O75469 whole entry, looked up): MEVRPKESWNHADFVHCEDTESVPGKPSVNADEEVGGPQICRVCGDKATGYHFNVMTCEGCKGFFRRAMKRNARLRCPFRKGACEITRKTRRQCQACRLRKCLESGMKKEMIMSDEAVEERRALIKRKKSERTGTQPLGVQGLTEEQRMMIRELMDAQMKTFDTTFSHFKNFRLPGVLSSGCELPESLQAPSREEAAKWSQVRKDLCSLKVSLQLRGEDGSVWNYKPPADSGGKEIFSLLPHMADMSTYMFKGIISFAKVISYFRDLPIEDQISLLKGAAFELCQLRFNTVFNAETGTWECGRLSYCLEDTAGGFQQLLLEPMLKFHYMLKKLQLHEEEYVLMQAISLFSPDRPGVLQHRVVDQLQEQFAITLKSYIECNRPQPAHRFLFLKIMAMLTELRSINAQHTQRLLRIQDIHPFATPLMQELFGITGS
On the technique in general: Quantitative high-throughput screening tests each substance at several concentrations.

The target of assay [2] is Cytochrome P450 2D6 (Homo sapiens) (UniProt P10635). The experiment in a line: Cytochrome P450 Family 2 Subfamily D Member 6 (CYP2D6) small molecule antagonists: luciferase reporter qHTS assay (AID 1671196). For activity change, negative = inhibition: series mostly up to about 120 µM. Note: nearly all actives have a fitted effect of over 50% in size. Note: potency is the fitted concentration of half-maximal effect. The essentials:
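P450-Glo format: CYP2D6 converts a proluciferin substrate to luciferin in an NADPH-driven reaction lasting 1 h at room temperature. Light output, proportional to CYP2D6 activity, reflects interference by test chemicals.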
On the technique in general: In a reporter assay the amount or activity of a reporter protein is the signal.

Assay [3] has as its target Cytochrome P450 2C19 (Homo sapiens) (UniProt P33261). The experiment in a line: Cytochrome P450 Family 2 Subfamily C Member 19 (CYP2C19) small molecule antagonists: luciferase reporter qHTS assay (AID 1671197). Note: series mostly up to about 120 µM; nearly all actives have a fitted effect of over 65% in size. Summed up:
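Luminescent readout of CYP2C19 activity: luciferin product detected 20 min after adding detection reagent. Before that, compound and enzyme-substrate mix preincubated 10 min at room temperature; NADPH-regenerating system started a 1 h, 37C reaction. Ketoconazole as positive control.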

For assay [4], the target named is Cytochrome P450 2C9 (Homo sapiens) (UniProt P11712). The experiment in a line: Cytochrome P450 Family 2 Subfamily C Member 9 (CYP2C9) small molecule antagonists: luciferase reporter qHTS assay (AID 1671198). Note: series mostly up to about 120 µM; nearly all actives have a fitted effect of over 50% in size. Summed up: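 CYP2C9 activity was measured with a P450-Glo proluciferin substrate. Enzyme–substrate mix was held with compound for 10 min at room temperature, then NADPH regeneration solution was added for 1 h at 37C. Luciferin product was read as luminescence.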
Cytochrome P450 2C9 (Homo sapiens), sequence (P11712 whole entry, looked up): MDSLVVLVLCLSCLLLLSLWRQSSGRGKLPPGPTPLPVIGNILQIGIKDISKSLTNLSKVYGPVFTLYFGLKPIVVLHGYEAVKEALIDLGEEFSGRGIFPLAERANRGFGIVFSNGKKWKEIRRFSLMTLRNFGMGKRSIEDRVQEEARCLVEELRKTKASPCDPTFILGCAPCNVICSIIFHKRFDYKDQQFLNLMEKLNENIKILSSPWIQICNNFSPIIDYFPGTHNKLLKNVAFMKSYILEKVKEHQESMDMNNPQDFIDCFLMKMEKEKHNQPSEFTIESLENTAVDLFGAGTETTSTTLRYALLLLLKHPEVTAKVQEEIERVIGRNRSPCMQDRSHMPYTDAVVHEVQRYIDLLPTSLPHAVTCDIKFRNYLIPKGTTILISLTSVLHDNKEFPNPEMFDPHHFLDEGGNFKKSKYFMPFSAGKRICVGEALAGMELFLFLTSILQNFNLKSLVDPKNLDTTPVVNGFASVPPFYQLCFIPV

The target in assay [5] is Cytochrome P450 1A2 (Homo sapiens) (UniProt P05177). As to the kind of experiment: Cytochrome P450 Family 1 Subfamily A Member 2 (CYP1A2) small molecule antagonists: luciferase reporter qHTS assay (AID 1671199). For activity change, negative = inhibition: series mostly up to about 120 µM. Note: nearly all actives have a fitted effect of over 50% in size. Note: potency is the fitted concentration of half-maximal effect. Summed up:
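Inhibition of CYP1A2 conversion of proluciferin to luciferin, detected by luminescence. Reaction run 1 h at room temperature with NADPH regeneration after brief compound preincubation.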

In assay [6] the target is Voltage-gated inwardly rectifying potassium channel KCNH2 (Homo sapiens) (UniProt Q12809). As to the kind of experiment: Human Ether-a-go-go-Related Gene (hERG) channel small molecule antagonists: fluorescence cell-based qHTS assay (AID 1671200).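 For activity change, negative = inhibition: hERG-expressing U2OS cells given a thallium stimulus after FluxOR II dye loading; series mostly up to about 77 µM.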 Note: nearly all actives have a fitted effect of over 50% in size. Note: potency is the fitted concentration of half-maximal effect. The essentials: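 First, 1000 cells per well are seeded and cultured overnight at 37 C. Next, FluxOR II dye is loaded for 1 h at room temperature, protected from light. After 10 more minutes, stimulus is added and fluorescence is read.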
Voltage-gated inwardly rectifying potassium channel KCNH2 (Homo sapiens), sequence (Q12809 whole entry, looked up): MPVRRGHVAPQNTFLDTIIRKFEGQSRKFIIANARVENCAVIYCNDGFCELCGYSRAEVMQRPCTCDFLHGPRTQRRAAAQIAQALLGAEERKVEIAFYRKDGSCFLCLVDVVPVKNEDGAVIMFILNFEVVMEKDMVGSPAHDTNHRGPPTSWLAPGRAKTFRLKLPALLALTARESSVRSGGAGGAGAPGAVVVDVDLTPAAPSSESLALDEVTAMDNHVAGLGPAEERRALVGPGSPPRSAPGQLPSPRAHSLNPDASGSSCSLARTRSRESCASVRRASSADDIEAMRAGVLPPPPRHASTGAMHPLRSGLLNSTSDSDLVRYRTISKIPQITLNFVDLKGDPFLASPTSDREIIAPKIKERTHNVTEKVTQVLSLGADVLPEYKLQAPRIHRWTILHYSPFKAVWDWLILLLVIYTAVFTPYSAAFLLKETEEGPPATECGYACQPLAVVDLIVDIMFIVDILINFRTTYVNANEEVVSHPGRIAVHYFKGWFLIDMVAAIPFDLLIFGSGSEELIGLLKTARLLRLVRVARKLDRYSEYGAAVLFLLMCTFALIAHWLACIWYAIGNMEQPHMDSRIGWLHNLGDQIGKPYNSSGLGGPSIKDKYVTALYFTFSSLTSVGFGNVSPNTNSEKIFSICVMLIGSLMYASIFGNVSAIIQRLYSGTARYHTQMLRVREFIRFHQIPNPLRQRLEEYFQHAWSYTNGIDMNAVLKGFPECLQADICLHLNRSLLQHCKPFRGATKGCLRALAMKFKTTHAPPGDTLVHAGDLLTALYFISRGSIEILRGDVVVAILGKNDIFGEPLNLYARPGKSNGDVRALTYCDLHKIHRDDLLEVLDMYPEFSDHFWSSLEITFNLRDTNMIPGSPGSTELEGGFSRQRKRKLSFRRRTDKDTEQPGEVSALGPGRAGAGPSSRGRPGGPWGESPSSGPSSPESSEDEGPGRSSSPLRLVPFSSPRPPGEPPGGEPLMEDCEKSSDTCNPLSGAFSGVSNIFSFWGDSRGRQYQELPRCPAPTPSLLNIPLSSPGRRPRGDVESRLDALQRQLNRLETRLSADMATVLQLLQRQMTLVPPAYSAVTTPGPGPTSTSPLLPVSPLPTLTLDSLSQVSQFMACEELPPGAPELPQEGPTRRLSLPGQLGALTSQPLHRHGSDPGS
Background: Block of hERG is tested as a sign of cardiac risk.

Assay [7] deals with Cytochrome P450 3A4 (Homo sapiens) (UniProt P08684). The experiment in a line: Cytochrome P450 Family 3 Subfamily A Member 4 (CYP3A4) small molecule antagonists: luciferase reporter qHTS assay (AID 1671201). The essentials: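 Enzyme and proluciferin substrate are mixed with test chemicals for 10 min, then NADPH regeneration system drives turnover for 1 h at room temperature. A detection reagent halts the reaction; luminescence after 20 min gives relative activity.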
Cytochrome P450 3A4 (Homo sapiens), sequence (P08684 whole entry, looked up): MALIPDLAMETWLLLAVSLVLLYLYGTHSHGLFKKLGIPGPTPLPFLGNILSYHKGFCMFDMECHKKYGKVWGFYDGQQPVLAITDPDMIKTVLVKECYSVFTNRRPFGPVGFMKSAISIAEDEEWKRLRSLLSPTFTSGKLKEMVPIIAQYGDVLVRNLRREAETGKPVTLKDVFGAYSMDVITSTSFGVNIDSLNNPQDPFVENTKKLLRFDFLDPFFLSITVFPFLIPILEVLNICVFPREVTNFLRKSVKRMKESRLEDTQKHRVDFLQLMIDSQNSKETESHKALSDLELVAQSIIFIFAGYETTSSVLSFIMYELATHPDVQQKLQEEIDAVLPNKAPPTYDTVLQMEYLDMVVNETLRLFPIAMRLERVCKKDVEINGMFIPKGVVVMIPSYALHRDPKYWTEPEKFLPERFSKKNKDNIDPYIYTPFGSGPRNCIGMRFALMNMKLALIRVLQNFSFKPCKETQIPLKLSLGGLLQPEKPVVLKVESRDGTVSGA

The target in assay [8] is Nuclear receptor subfamily 1 group I member 2 (Rattus norvegicus) (UniProt Q9R1A7). The experiment in a line: Rat pregnane X receptor (rPXR) activation by small molecules, qHTS assay (AID 1346983). Note: nearly all actives have a fitted effect of over 20% in size. The conditions noted are these: rPXR luciferase reporter cells, One-Glo luminescence, 24 h; active compounds read high. Summed up:
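Cell-based rPXR luciferase reporter assay, 2,000 cells per well, rested 5hr at 37 C before compound addition in DMSO, then 24 hr at 37 C. One-Glo reagent was added and luminescence read after 30 min at room temperature.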

Assay [9] addresses Nuclear receptor subfamily 1 group I member 2 (Homo sapiens) (UniProt O75469). The experiment in a line: Human pregnane X receptor (PXR) activation by small molecules, qHTS assay (AID 1346985). Note: nearly all actives have a fitted effect of over 40% in size. Note: potency is the fitted concentration of half-maximal effect. Summed up: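 DPX-2 cells (HepG2 co-transfected with a PXR response element and a CYP3A4-promoter luciferase construct) were seeded at 2,000 per well, rested 5 hr at 37C, then exposed to DMSO-dissolved compounds for 24 hr. Activation was read as luciferase luminescence.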

Results filed as inconclusive are left out. A number with no mark means an inactive call. Calls of active or inactive are those of the source. Calls come from the whole dose curve; as a rule, active = well fitted curve in the direction sought with a large enough effect in the repeat runs; inconclusive = weak or mixed curves; inactive = no such curve, though single readings can be large; an effect the other way counts as inactive or inconclusive.
% is set by controls: 0 for no effect and ±100 for the full control effect.

Cytochrome P450 2C19 (Homo sapiens), sequence (P33261 whole entry, looked up): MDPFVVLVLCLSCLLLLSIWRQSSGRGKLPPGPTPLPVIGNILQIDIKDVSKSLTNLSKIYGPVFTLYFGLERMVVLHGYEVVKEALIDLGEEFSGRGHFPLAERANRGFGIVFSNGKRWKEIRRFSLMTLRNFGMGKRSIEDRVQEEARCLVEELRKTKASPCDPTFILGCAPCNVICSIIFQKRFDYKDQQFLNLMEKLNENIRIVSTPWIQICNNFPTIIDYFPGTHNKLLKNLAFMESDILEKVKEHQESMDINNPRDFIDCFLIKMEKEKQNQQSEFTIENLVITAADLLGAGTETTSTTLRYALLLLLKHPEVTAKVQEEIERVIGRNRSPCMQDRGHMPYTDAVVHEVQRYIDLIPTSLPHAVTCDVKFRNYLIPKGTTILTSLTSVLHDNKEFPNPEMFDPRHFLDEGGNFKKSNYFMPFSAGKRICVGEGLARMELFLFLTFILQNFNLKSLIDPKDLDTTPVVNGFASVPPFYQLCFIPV
Cytochrome P450 2D6 (Homo sapiens), sequence (P10635 whole entry, looked up): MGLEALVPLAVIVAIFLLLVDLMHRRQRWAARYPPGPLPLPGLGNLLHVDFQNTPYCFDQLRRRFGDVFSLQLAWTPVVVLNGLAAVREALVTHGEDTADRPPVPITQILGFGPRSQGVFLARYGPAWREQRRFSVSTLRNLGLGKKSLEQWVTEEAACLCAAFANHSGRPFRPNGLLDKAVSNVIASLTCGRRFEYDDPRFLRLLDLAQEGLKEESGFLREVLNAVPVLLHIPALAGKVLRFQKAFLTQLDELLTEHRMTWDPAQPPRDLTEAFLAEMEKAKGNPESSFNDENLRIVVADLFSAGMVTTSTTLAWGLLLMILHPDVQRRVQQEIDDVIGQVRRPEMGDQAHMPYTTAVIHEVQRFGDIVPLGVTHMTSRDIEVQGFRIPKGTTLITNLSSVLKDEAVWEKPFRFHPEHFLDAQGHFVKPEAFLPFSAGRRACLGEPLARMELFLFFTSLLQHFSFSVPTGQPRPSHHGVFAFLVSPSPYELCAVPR
Cytochrome P450 1A2 (Homo sapiens), sequence (P05177 whole entry, looked up): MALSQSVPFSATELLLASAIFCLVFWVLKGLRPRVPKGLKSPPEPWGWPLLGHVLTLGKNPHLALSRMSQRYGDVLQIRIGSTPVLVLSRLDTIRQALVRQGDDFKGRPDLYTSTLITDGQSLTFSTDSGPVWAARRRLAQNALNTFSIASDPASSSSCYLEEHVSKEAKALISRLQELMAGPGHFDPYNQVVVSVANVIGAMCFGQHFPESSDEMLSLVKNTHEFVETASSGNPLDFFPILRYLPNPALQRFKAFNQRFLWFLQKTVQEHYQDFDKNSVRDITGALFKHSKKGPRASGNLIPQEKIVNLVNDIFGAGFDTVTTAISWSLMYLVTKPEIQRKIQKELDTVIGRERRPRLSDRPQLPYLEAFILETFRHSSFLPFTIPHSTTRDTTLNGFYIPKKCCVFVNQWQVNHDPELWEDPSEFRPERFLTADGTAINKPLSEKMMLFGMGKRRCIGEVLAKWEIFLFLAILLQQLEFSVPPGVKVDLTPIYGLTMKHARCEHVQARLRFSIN
Nuclear receptor subfamily 1 group I member 2 (Rattus norvegicus), sequence (Q9R1A7 whole entry, looked up): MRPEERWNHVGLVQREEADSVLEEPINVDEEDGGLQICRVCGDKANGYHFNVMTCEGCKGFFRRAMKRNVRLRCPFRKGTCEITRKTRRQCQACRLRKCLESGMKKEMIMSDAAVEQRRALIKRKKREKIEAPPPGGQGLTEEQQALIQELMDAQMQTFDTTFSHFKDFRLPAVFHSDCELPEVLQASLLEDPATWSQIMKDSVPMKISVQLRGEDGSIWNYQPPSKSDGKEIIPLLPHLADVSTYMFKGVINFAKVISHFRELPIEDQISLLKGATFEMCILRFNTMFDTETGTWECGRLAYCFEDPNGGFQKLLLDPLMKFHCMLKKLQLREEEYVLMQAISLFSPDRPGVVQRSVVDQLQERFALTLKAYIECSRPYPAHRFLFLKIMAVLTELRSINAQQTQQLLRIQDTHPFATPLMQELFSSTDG

On to `O=C1c2ccccc2C(=O)c2cc(Cl)ccc21`, for which the activation in assay [1] was 8.25% [at 8.39 µM]. In addition, the activity change, negative = inhibition in assay [2] is -1.33% [at 10.5 µM]; in assay [3], -15.8% [at 10.5 µM]; in assay [4], -13.1% [at 10.5 µM]; in [6], -0.029% [at 6.97 µM]; in [7], 5.17% [at 10.5 µM]. Besides, the Potency in assay [5] is 0.138 µM (active).

As for `CC(C)c1ccc(C=O)cc1`, the Potency result in assay [1], in [2], in assay [3], in assay [4], in assay [5] and in assay [6] was “inactive” each time. Moreover, in [7], the Potency result is “inactive”.

Consider `CC(=O)C(C)O` (centres undefined), for which the Potency result in assay [1], in assay [2], in assay [3], in [4], in [5] and in assay [6] was “inactive” throughout. Besides, in assay [7], the Potency entry is “inactive”.

In the case of `CCOC(CN1CCN(CC(C)C(=O)c2ccccc2)CC1)c1ccccc1` (centres undefined), the Potency in assay [1] was 14.6 µM (active); in assay [9], 10 µM (active); in [2] it was 0.213 µM (active); in assay [6] it was 10.4 µM (active). Besides, in [8], the max activation is 1.41%. In addition, the activity change, negative = inhibition in [5] was 12.6% [at 23.6 µM]; in assay [7], 51.9% [at 23.6 µM].

On to `CO[C@@]1(NC(=O)Cc2cccs2)C(=O)N2C(C(=O)O)=C(COC(N)=O)CS[C@@H]21`, for which the Potency entry in [1], in assay [2], in [3], in assay [4], in [5] and in assay [6] was “inactive” in each case. In addition, the Potency result in assay [7] is “inactive”.

Regarding `OCC1CCC(CO)CC1` (centres undefined), the Potency result in assay [1], in assay [2], in assay [3], in assay [4], in assay [5] and in assay [6] was “inactive” in each case. In assay [7], the Potency entry is “inactive”.

In the case of `CC1(C)[C@H]2CC[C@](C)(C2)[C@H]1O`, the Potency result in [1], in assay [2], in assay [3], in [4], in [5] and in [6] was “inactive” in each case. The Potency result in assay [7] was “inactive”.

As for `CCOC(=O)CC1(C)OCC(C)O1` (centres undefined), the Potency entry in assay [1], in [2], in [3], in assay [4], in assay [5] and in assay [6] was “inactive” each time. Besides, the Potency result in assay [7] is “inactive”.

For `CCCCOC(=O)C(C)O` (centres undefined), the Potency result in assay [1], in assay [2], in [3], in assay [4], in [5] and in assay [6] was “inactive” throughout. Further, in [7], the Potency result is “inactive”.

Turning to `N#Cc1ccccc1O`, the Potency result in assay [1], in [2], in assay [3], in assay [4], in [5] and in assay [6] was “inactive” throughout. Besides, the Potency result in [7] is “inactive”.

Consider `C=Cc1ccc(C(C)(C)C)cc1`, for which the Potency entry in assay [1], in [2], in assay [3], in assay [4], in assay [5] and in assay [6] was “inactive” in each case. Further, in assay [7], the Potency result was “inactive”.

For the molecule `COc1cc2c(cc1OC)CN(C(=O)[C@H](C)N[C@@H](CCc1ccccc1)C(=O)O)[C@H](C(=O)O)C2`, the Potency entry in assay [1], in assay [2], in assay [3], in assay [4], in assay [5] and in assay [6] was “inactive” in each case. Moreover, the Potency result in [7] is “inactive”.

With `[O]=[Mo](=[O])=[O]`, the activation in assay [1] was 1.34% [at 19 µM]. The activity change, negative = inhibition in [2] is -4.35% [at 23.6 µM]; in assay [3] it was -2.98% [at 23.6 µM]; in assay [4], -0.296% [at 23.6 µM]; in [5], 2.53% [at 23.6 µM]; in assay [6], -1.28% [at 15.8 µM]; in assay [7], -5.3% [at 23.6 µM].

On to `C=CCOC(=O)CCCCCC`, for which the Potency result in [1], in assay [2], in [3], in assay [4], in assay [5] and in assay [6] was “inactive” each time. The Potency entry in assay [7] was “inactive”.

For the molecule `N[C@@H](Cc1ccc(O)cc1)C(=O)O`, the activation in assay [1] is -5.23% [at 8.39 µM]. In assay [8], the max activation was 3.66%. In assay [9], the Potency entry was “inactive”.

On to `CCCCOC(=O)[C@H](C)O`, for which the Potency result in assay [1], in assay [2], in assay [3], in assay [4], in assay [5] and in assay [6] was “inactive” each time. Also, in [7], the Potency result is “inactive”.

`CCCCCC(C)O` (centres undefined): the Potency result in assay [1], in [2], in assay [3], in assay [4], in assay [5] and in assay [6] was “inactive” throughout. In addition, in [7], the Potency result was “inactive”.

As for `CN(C)CCCCl`, the Potency entry in [1], in [2], in assay [3], in [4], in assay [5] and in assay [6] was “inactive” throughout. Moreover, the Potency result in [7] was “inactive”.

Turning to `CC(C)OC(=O)CCC(=O)OC(C)C`, the Potency result in assay [1], in [2], in assay [3], in assay [4], in assay [6] and in assay [7] was “inactive” throughout.

For the molecule `C=CCSSCCC`, the Potency result in assay [1], in [3], in assay [4], in assay [6] and in [7] was “inactive” each time. Besides, the Potency in [2] is 56.2 µM (active).
